In the supplement of paper PMC12669032:

Tests used:
Test in all cases: growth AUC relative to DMSO control (median of replicates) (fraction); higher = more growth (less inhibition), active = hit call of the paper
Conditions in all cases: 20 µM; 24 h;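 active = AUC reduced over 20% with Padj below 0.05 in at least 2 of 3 replicates; inactive = otherwise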
[1] = tested on: Akkermansia muciniphila
Procedure, shortened: (§1)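 Area under the growth curve was normalised to the plate median of solvent-only wells, or to row and column medians on the industrial chemical plate. Growth curves came from anaerobic gut bacterial monocultures in mGAM at 37 °C, seeded at OD600 0.05 with 20 µM compound (1% DMSO), and read at OD600 hourly for 24 h with the minimum OD set to 0. The value is the median of three biological replicates grown on separate days.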

[2] = tested on: Bacteroides caccae
Procedure, shortened: as §1

[3] = tested on: Bacteroides clarus
Procedure, shortened: as §1

[4] = tested on: Bacteroides dorei
Procedure, shortened: as §1

[5] = tested on: Bacteroides stercoris
Procedure, shortened: as §1

[6] = tested on: Bacteroides thetaiotaomicron
Procedure, shortened: as §1

[7] = tested on: Bacteroides uniformis
Procedure, shortened: as §1

[8] = tested on: Bifidobacterium longum subsp. longum
Procedure, shortened: as §1

[9] = tested on: Clostridium difficile
Procedure, shortened: as §1

[10] = tested on: Collinsella aerofaciens
Procedure, shortened: as §1

Measured: growth AUC

C#CCOc1cc(-n2nc(C(C)(C)C)oc2=O)c(Cl)cc1Cl
inactive: [1] 1.14 | [2] 0.977 | [3] 0.986 | [4] 0.951 | [5] 0.879 | [6] 0.932 | [8] 1.05 | [9] 0.862 | [10] 0.917
active: [7] 0.799

Oc1ccc2ccccc2c1N=Nc1ccccc1
inactive: [1] 1 | [2] 0.973 | [3] 1.01 | [4] 0.977 | [5] 0.972 | [6] 1 | [7] 1 | [8] 0.942 | [9] 0.991 | [10] 0.917

Cc1cc(C)cc(OCC(C)Nc2nc(N)nc(C(C)(C)F)n2)c1 (stereo not given)
inactive: [1] 1.07 | [2] 0.889 | [3] 0.889 | [4] 0.978 | [5] 0.746 | [6] 0.912 | [7] 0.962 | [8] 1.03 | [9] 0.983 | [10] 0.929

CCOC(=O)Cn1c(=O)sc2cccc(Cl)c21
inactive: [1] 0.779 | [2] 0.987 | [3] 0.979 | [4] 0.97 | [5] 1 | [6] 0.999 | [7] 0.957 | [8] 1.04 | [9] 0.997 | [10] 0.936

CCNc1nc(NC(C)(C)C)[nH]c(=O)n1
inactive: [1] 1 | [2] 0.937 | [3] 0.98 | [4] 1.01 | [5] 1.17 | [6] 0.969 | [7] 0.983 | [8] 1.03 | [9] 0.951 | [10] 0.95

O=[N+](Nc1ccccc1)c1ccccc1
inactive: [1] 0.945 | [2] 0.972 | [3] 0.966 | [4] 0.997 | [5] 1.08 | [6] 0.991 | [7] 0.988 | [8] 0.934 | [9] 1 | [10] 0.965

CON=C(Cc1cccnc1)c1ccc(Cl)cc1Cl
inactive: [1] 1.06 | [2] 0.889 | [3] 0.971 | [4] 0.938 | [5] 1.28 | [6] 0.91 | [7] 0.921 | [8] 0.998 | [9] 1 | [10] 0.945

CSc1nnc(C(C)(C)C)c(=O)n1/N=C/C(C)C
inactive: [1] 0.944 | [2] 0.905 | [3] 1.04 | [4] 1.02 | [5] 1.35 | [6] 1.02 | [7] 0.988 | [8] 1.08 | [9] 1.01 | [10] 1.02

C=CCc1ccc(OC)c(OC)c1
inactive: [1] 1.02 | [2] 1.04 | [3] 0.998 | [4] 1.06 | [5] 1.01 | [6] 1.03 | [7] 1.04 | [8] 1.11 | [9] 0.984 | [10] 1.03

CC1CN(C2CCCCCCCCCCC2)CC(C)O1 (mixture of isomers)
inactive: [1] 0.892 | [2] 1.01 | [3] 0.967 | [4] 1.06 | [5] 0.84 | [6] 0.985 | [7] 1.08 | [8] 0.985 | [9] 0.961 | [10] 0.915

COC(=O)c1csc(C)c1S(=O)(=O)NC(=O)n1nc(OC)n(C)c1=O
inactive: [1] 1.17 | [2] 0.981 | [3] 1 | [4] 0.967 | [5] 1.02 | [6] 0.993 | [7] 0.955 | [8] 1.04 | [9] 0.931 | [10] 0.956

CCOc1ccc2c(c1)C(C)=CC(C)(C)N2
inactive: [1] 0.9 | [2] 1.04 | [3] 1 | [4] 1 | [5] 1.01 | [6] 0.995 | [7] 1.01 | [8] 1.03 | [9] 1.02 | [10] 1.02

c1ccc(Sc2ccccc2)cc1
inactive: [1] 1.03 | [2] 1.01 | [3] 1.08 | [4] 1.01 | [5] 1.05 | [6] 0.982 | [7] 1.05 | [8] 1.03 | [9] 1.02 | [10] 1.04

CCCCOC(=O)COc1ccc(Cl)cc1Cl
inactive: [1] 1.06 | [2] 0.975 | [3] 1.02 | [4] 0.996 | [5] 1.09 | [6] 0.987 | [7] 1.02 | [8] 0.965 | [9] 0.999 | [10] 0.957

O=C(Nc1ccc(F)cc1)c1cccc(Oc2cccc(C(F)(F)F)c2)n1
inactive: [1] 0.978 | [2] 0.964 | [3] 0.886 | [4] 0.895 | [5] 0.82 | [6] 1 | [7] 1.02 | [8] 1.04 | [9] 0.934 | [10] 0.865

CCCOC(=O)NCCCN(C)C
inactive: [1] 0.994 | [2] 1.01 | [3] 1.03 | [4] 1 | [5] 0.98 | [6] 1.02 | [7] 1 | [8] 1.02 | [9] 0.987 | [10] 0.975

CCOC(=O)/C(Cl)=C/c1cc(N2C(=O)C3=C(CCCC3)C2=O)ccc1Cl
inactive: [1] 0.947 | [2] 0.97 | [3] 0.934 | [4] 0.99 | [5] 0.834 | [6] 0.924 | [7] 0.937 | [8] 0.912 | [9] 1.03 | [10] 1.03

CC(=O)Nc1cc(NS(=O)(=O)C(F)(F)F)c(C)cc1C
inactive: [1] 0.856 | [2] 1.04 | [3] 0.973 | [4] 1.02 | [5] 0.886 | [6] 1.01 | [7] 1.02 | [8] 0.92 | [9] 1.08 | [10] 1.06

COc1cc(OC)nc(NC(=O)NS(=O)(=O)Nc2ccccc2C(=O)N(C)C)n1
inactive: [1] 1.01 | [2] 1 | [3] 0.983 | [4] 1.02 | [5] 0.982 | [6] 0.986 | [7] 1.01 | [8] 0.975 | [9] 0.974 | [10] 0.992

NC(=O)c1nn(-c2c(Cl)cc(C(F)(F)F)cc2Cl)c(N)c1S(=O)C(F)(F)F (stereo not given)
inactive: [1] 0.886 | [2] 0.973 | [3] 0.953 | [4] 0.995 | [5] 0.965 | [6] 0.972 | [7] 0.977 | [8] 0.976 | [9] 1 | [10] 0.985

CCCOC(=O)c1ccc(C(=O)OCCC)nc1
inactive: [1] 1.06 | [2] 1.01 | [3] 0.99 | [4] 1.04 | [5] 0.94 | [6] 1.02 | [7] 0.99 | [8] 1.05 | [9] 0.99 | [10] 0.967

CCCN(CCOc1c(Cl)cc(Cl)cc1Cl)C(N)=O
inactive: [1] 0.911 | [2] 0.899 | [3] 0.959 | [4] 0.935 | [5] 0.98 | [6] 0.961 | [7] 0.894 | [8] 0.971 | [9] 0.987 | [10] 0.993

[O-][n+]1nc(-n2ccnc2)nc2ccc(Cl)cc21
inactive: [1] 0.972 | [2] 1.07 | [3] 1 | [4] 1.05 | [5] 0.911 | [6] 0.99 | [7] 1.04 | [8] 0.974 | [9] 0.957 | [10] 0.964

COc1c(Cl)ccc(Cl)c1C(=O)O
inactive: [1] 0.878 | [2] 0.997 | [3] 0.975 | [4] 1.01 | [5] 0.961 | [6] 1 | [7] 0.947 | [8] 0.926 | [9] 1.01 | [10] 1.04

CCOC(=O)C1CC(=O)C(=C(O)C2CC2)C(=O)C1 (stereo not given)
inactive: [1] 1.01 | [2] 1.03 | [3] 0.965 | [4] 0.979 | [5] 0.982 | [6] 1 | [7] 0.972 | [8] 1.03 | [9] 1.01 | [10] 0.986

Nc1nc2ccccc2[nH]1
inactive: [1] 1.06 | [2] 0.96 | [3] 1.01 | [4] 0.911 | [5] 1.01 | [6] 1.02 | [7] 0.94 | [8] 1.03 | [9] 0.973 | [10] 0.943

CNC(=O)/C(=N/OC)c1ccccc1COc1cc(C(=O)O)ccc1C
inactive: [1] 1.01 | [2] 0.982 | [3] 1.03 | [4] 0.979 | [5] 0.967 | [6] 0.998 | [7] 1.01 | [8] 0.998 | [9] 0.991 | [10] 1

CCc1cccc(C)c1N(C(=O)C(=O)O)C(C)COC (stereo not given)
inactive: [1] 0.949 | [2] 1.03 | [3] 0.97 | [4] 1.02 | [5] 1.1 | [6] 1.03 | [7] 1.03 | [8] 1.03 | [9] 1.03 | [10] 1.04

c1ccc2[nH]c(-c3cscn3)nc2c1
inactive: [1] 0.73 | [2] 0.997 | [3] 1.01 | [4] 0.973 | [5] 0.947 | [6] 0.974 | [7] 1.02 | [8] 0.976 | [9] 0.985 | [10] 0.985
